JMJD2A Tudor inh: blocks the human JMJD2A Tudor domain | AlphaScreen JMJD2A-Tudor / H3K4me3 peptide binding | Potency, µM (doses to about 114 µM), inactives show at the highest dose activity change, negative = inhibition, usual class: inhibitors | hit rate 4.4% among 390,000 | AID 504339; further: on the % scale 0 is the no-effect control and ±100 the full control effect; nearly all actives have a fitted effect of over 50% in size
BAZ2B block: BAZ2B (human) inhibition | AID 504333 | AlphaScreen BAZ2B-H3K14Ac peptide displacement | hit rate 4.4% among 360,000 | Potency, µM (highest dose often 114 µM), inactives show at the highest dose activity change, negative = inhibition, usual class: inhibitors | Q9UIF8; further: on the % scale 0 is the no-effect control and ±100 the full control effect; nearly all actives have a fitted effect of over 60% in size
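Multi-concentration screen (max 110 uM) measuring displacement of acetylated histone H3 peptide from BAZ2B by AlphaScreen, using 50 nM protein, 50 nM peptide and 10 ug/mL streptavidin donor plus Ni-chelate acceptor beads.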
HP1b binding inh: HP1-beta chromodomain-methylated histone interaction inhibition. AlphaScreen HP1-beta / biotin-H3K9me3 peptide binding. P83916. AID 540317. Potency, µM (titrated, usually from 114 µM), for inactives: at the top dose activity change, negative = inhibition, actives largely listed as inhibitors. hit rate 0.56% among 390,000; further: nearly all actives have a fitted effect of over 70% in size
Target sequence (P83916 whole entry, looked up): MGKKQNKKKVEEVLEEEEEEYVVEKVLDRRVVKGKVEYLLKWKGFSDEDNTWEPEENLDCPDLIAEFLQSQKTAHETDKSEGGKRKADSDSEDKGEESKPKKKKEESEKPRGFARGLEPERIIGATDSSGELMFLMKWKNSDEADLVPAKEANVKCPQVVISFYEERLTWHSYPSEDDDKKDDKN
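Compound inhibition of the preformed complex between 50 nM HP1-beta and 50 nM biotinylated H3K9me3 peptide was read by AlphaScreen. Buffer was PBS pH 7.4 with 0.01% Tween-20. Incubations ran 30 min at room temperature, with 10 ug/mL donor/acceptor beads.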
PLK1 PBD inh: inhibitors of human PLK1 polo-box domain binding | P53350 | Plk1 PBD binding of FITC phosphopeptide, fluorescence polarization | Potency, µM, inactives show max response, negative = inhibition, hits mostly inhibitors | hit rate 2.8% among 360,000 | AID 720504; further: series mostly up to about 57 µM; on the % scale 0 is the no-effect control and ±100 the full control effect; nearly all actives have a fitted effect of over 65% in size
G9a inh: inhibitors of human histone lysine methyltransferase G9a; Q96KQ7; G9a H3K9 monomethylation, AlphaScreen, 2 h; Potency, µM (highest dose often 102 µM), for the others: at the top dose activity, negative = inhibition, hits mostly inhibitors; hit rate 8.8% among 350,000; further: on the % scale 0 is the no-effect control and ±100 the full control effect; nearly all actives have a fitted effect of over 75% in size
Target sequence (Q96KQ7 913-1193 limits assumed): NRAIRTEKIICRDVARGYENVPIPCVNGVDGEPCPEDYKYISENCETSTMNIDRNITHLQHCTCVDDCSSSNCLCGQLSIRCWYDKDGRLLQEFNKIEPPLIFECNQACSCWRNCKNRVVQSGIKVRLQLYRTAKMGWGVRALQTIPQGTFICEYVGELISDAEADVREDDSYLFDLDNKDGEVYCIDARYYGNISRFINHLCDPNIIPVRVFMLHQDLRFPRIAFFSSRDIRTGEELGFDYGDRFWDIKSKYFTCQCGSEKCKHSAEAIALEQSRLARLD
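Methyltransferase reactions run at room temperature for 2 h (20 nM enzyme, 500 nM biotin-H3K9 peptide, 20 uM SAM) after a 15 min compound preincubation; product detected by AlphaScreen beads and anti-H3K9me1 antibody.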
Sfp PPTase inh: Sfp phosphopantetheinyl transferase inhibition; Q9F4F7; Biochemical Sfp PPTase activity, qHTS; Potency, µM, without a hit: largest response in the series, negative = inhibition, hits mostly inhibitors; hit rate 3.5% among 310,000;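 further: the enzyme is Sfp with the accession as filed and its product quenches rhodamine fluorescence; 0% = enzyme reaction without inhibitor and -100% = no enzyme wells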
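Buffer: 50 mM Hepes-Na pH 7.6, 10 mM MgCl2, 0.01% Nonidet P-40, 0.01% BSA. Enzyme 15 nM, pre-exposed to compound 15 min; substrates then added and fluorescence change tracked over 30 min.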
* marks the source's active call; other numbers are inactive results; ? = inconclusive; · = no result given; [ ] = remark or other dose. Rows were chosen to be rich in hits. Some 12% of all compounds tested hit in one or more screens of this group. The call rests on the fitted dose curve; in most records, active means well fitted curve in the direction sought with a large enough effect; inconclusive means small, poorly fitted or top-dose-only effect, or another doubt; inactive means no such curve, though single readings can be large; an effect the other way counts as inactive or inconclusive. Potency means the concentration at half of the fitted maximal effect.

SMILES	JMJD2A Tudor inh	BAZ2B block	HP1b binding inh	PLK1 PBD inh	G9a inh	Sfp PPTase inh
CSCC[C@H](NC(=O)N1CCn2c1nc1ccccc12)C(=O)NCc1ccc(C)cc1	-3%	?	14%	9%	32µM*	-7%
CCOC(=O)C1=C(C)N=c2s/c(=C\c3cc(OC)c(OC)c(OC)c3)c(=O)n2C1/C=C/c1ccccc1 (stereo unspecified)	-23%[57.1 µM]	4%	9%	?	18%	5%
Cc1n[nH]c(=O)c2c(NC(=O)CSc3nnc(-c4ccco4)n3C)oc(C)c12	-12%	-1%	44%	-9%	?	·
Cc1csc(=Nc2ccccc2)n1C	-13%	50µM*	29%	-5%	?	-8%
Cc1cc(Cl)ccc1OCC(=O)N/N=C1\CC2C=CCC12 (stereo unspecified)	-9%	4%	26%	-9%	10%[59 µM]	9%
CCc1ccc2nc(N(CCCN(C)C)C(=O)c3ccc(S(=O)(=O)N(C)C4CCCCC4)cc3)sc2c1	?	?	14%	-4%	?	45µM*
Cc1ccc2[nH]c(=O)c(CN(Cc3cccs3)C(=S)NCc3ccco3)cc2c1	0%	-11%	-5%	-15%	9%[59 µM]	50µM*
CCC(C)[C@H](N)c1nnc(SCc2ccc(Cl)c(Cl)c2)o1 (stereo partly specified)	3%	?	61%	·	8.9µM*	·
CCOc1ccc(C(=O)NC2CCCCCCC2)cc1	12%	·	28%	3%	·	·
CCCC(=O)Nc1ccc2nn(-c3ccc(OC)cc3)nc2c1	?	-5%	-5%	21µM*	0%	0%
CCOC(=O)c1ccc(NC(=O)c2c(Cl)cc(C)nc2C)cc1	-11%	-33%	11%	0%	50µM*	-13%
CSc1nc(C)cc(C)c1C#N	16%	-19%	55%	2%	57%	4%
CCOC(=O)N1CCC(=NNC(=O)c2ccccc2F)CC1	?	1%	5%	-8%	-7%[59 µM]	-3%
Cc1cc(NC(=O)CSc2nnc(-c3ccc(Br)o3)n2Cc2ccccc2)no1	-11%	-18%	21%	-8%	-48%[59 µM]	-7%
CCN1C=C(Cc2ccc(F)cc2)C2=C(C1)C(c1ccc(F)cc1)C(C#N)=C(N)O2 (stereo unspecified)	50µM*	?	-31%	-19%	?	8%
Nc1ncc(S(=O)(=O)NCc2ccccc2F)cn1	1%	0%	22%[57 µM]	·	-4%[59 µM]	·
CCCCCc1nnc(NC(=O)Cc2ccc([N+](=O)[O-])cc2)s1	-32%	-2%	6%	?	45µM*	-7%
NC(=O)c1ncn([C@@H]2O[C@H](CNCc3cccn3-c3ccncc3)[C@@H](O)[C@H]2O)n1	-17%	·	20%	-17%	·	·
COc1ccc(C2NS(=O)(=O)N=C2N)cc1 (stereo unspecified)	-15%[11.4 µM]	0%	8%	19µM*	10%	3%
CC(OC(=O)c1ccc2c(c1)S(=O)(=O)c1ccccc1C2=O)C(N)=O (stereo unspecified)	-13%	-9%	-7%	-1%	45µM*	0%
CC(C)Oc1cccc(NC(=O)C2(C)CCN2C(=O)C(C)C)c1 (stereo unspecified)	·	·	·	-5%	·	·
COc1ccc(OC)c(CCNC(=O)c2cc3cccc4c3n2CC(C)S4)c1 (stereo unspecified)	-32%	-38%	25%	·	?	·
CCCCNc1c(-c2ccc(OC)c(SC3CCCCC3)c2)nc2cc(C)ccn12	56µM*	?	-15%	-11%	14%[2.33 µM]	·
CN(C)CCN1C(=O)C(O)=C(C(=O)c2cc3ccccc3o2)C1c1ccccn1 (stereo unspecified)	·	12%	·	·	?	-3%
CCOC(=O)c1c(Nc2nc(C)c(C(=O)NC)s2)sc(C)c1C	-22%	0%	12%	-24%	?	40µM*
CCCc1nc2sc3ccccc3c(=O)c2c(=O)n1Cc1ccc(OC)cc1	-5%	-23%	14%	6%	·	?
O=C(c1cccc(OC2CCN(C3CCCC3)CC2)c1)N1CCCCCCC1	-2%	-8%	38%	0%	-37%	18%
COc1ccc(CNc2oc(COc3ccc(Cl)cc3)nc2C#N)cc1	?	?	?	-4%	?	18%

High-throughput results from PubChem BioAssay.
